Potency data for 27 compounds are collected here from PubChem BioAssay (NCATS).

“And” between values parts separate entries of the source, which are not always exact repeats. Identical values can stand only once. Records with an inconclusive call do not appear. The source made the active and inactive calls. Calls follow the shape of the dose curve; as a rule, active = well fitted curve in the direction sought with a large enough effect; inconclusive = small, poorly fitted or top-dose-only effect, or another doubt; inactive = no such curve, though single readings can be large; an effect the other way counts as inactive or inconclusive.

The nature of test [1]: Primary qHTS for inhibitors of nuclear receptor binding SET domain protein 2 (NSD2) in an isogenic RCH-ACV NSD2 p.E1099K mutant (9B) (AID 1645876).
Test [2] in a line: Primary qHTS for inhibitors of nuclear receptor binding SET domain protein 2 (NSD2) in an RCH-ACV wild type WT cells (2C) (AID 1645877). For orientation: Quantitative high-throughput screening tests each substance at several concentrations.
Also: nearly all actives have a fitted effect of over 70% in size.
Potency is read from the fitted curve at half-maximal effect.

For `Cc1cc2c(cc1N1C(=O)c3cccc4c(CCCO)ccc(c34)C1=O)n(C)c(=O)n2C`, the Potency in test [1] was 0.858 µM (active); in test [2] it was 0.608 µM (active).
Taken in the same sequence, the figures for `CN(C)CC1CCn2c(c(C3=C(c4cn(C)c5ccccc45)C(=O)NC3=O)c3ccccc32)C1` (centres undefined) were 7.28 µM (active) and 5.15 µM (active).
Taken in the same sequence, the figures for `COc1ccc(C2Oc3c(OC)cc(CCCO)cc3C2COC2OC(CO)C(O)C(O)C2O)cc1OC` (centres undefined) were “inactive” and “inactive”.
Turning to `CN1CCc2cc3c(cc2C(=O)Cc2cc4c(cc2C1)OCO4)OCO3`, the Potency result in test [1] and in test [2] was “inactive” each time.
With `Cc1ccc(C(C)C)c(O[C@@H]2O[C@H](CO)[C@@H](O)[C@H](O)[C@H]2O)c1`, the Potency entry in test [1] and in test [2] was “inactive” each time.
In the case of `COc1ccc2[nH]c(=O)c3c(c2c1)OC(C)(C)C=C3`, the Potency in test [1] and in test [2] was 14.5 µM (active) throughout.
In the case of `C[C@@H]1CC[C@@]23CC[C@]4(C)[C@@](C=CC5[C@@]6(C)CC[C@H](O)C(C)(C)C6CC[C@]54C)(OC2=O)C3[C@H]1C` (some centres undefined), the Potency entry in test [1] and in test [2] was “inactive” each time.
As to `CC[C@H]1OC(=O)[C@H](C)[C@@H](O[C@H]2C[C@@](C)(OC)[C@@H](O)[C@H](C)O2)[C@H](C)[C@@H](O[C@H]2O[C@H](C)C[C@H](N(C)C)[C@H]2O)[C@](C)(O)C[C@@H](C)C(=O)[C@H](C)[C@@H](O)[C@]1(C)O`, the Potency entry in test [1] and in test [2] was “inactive” in each case.
As to `COc1cccc(-c2cc(F)ccc2C2Cc3nc(N)nc(C)c3C(=O)N2)n1` (centres undefined), the Potency in test [1] is 0.0525 µM (active); in test [2] it was 0.059 µM (active).
For `C=C1C(=O)OC2CC(C)C(CCC(C)=O)=CCC12` (centres undefined), in that order: 18.3 µM (active) and 12.9 µM (active).
Taken in the same sequence, the figures for `C=C(C)C(=O)O[C@H]1[C@H]2C(=C)C(=O)O[C@@H]2/C=C(\CO)CC/C=C(/C=O)[C@@H]1O` were 12.7 µM (active) and 4.5 µM (active).
For `C=C1C(=O)O[C@@H]2[C@H]1CC[C@H](C)C(CCC(=O)O)C2(C)O` (some centres undefined), in that order: 18.3 µM (active) and 12.9 µM (active).
Consider `O=C(c1ccccc1)c1c(O)cc(O)cc1O[C@@H]1O[C@H](CO)[C@@H](O)[C@H](O)[C@H]1O`, for which the Potency result in test [1] and in test [2] was “inactive” throughout.
Consider `Cc1[nH]c2ccc(F)cc2c1-c1nc2c3cccnc3c3ncccc3c2[nH]1`, for which the Potency in test [1] is 1.21 µM (active); in test [2] it was 1.08 µM (active).
Taken in the same sequence, the figures for `Cc1cc2c(c(=O)o1)C=C1CC[C@H]([C@H](C)Cn3cnc(=N)c4[nH]cnc43)C[C@@H]1O2` were “inactive” and “inactive”.
Regarding `C[C@@H]1CC[C@]2(C(=O)O)CC[C@]3(C)C(=CCC4[C@@]5(C)CC[C@H](O)[C@](C)(C(=O)O)C5CC[C@]43C)C2[C@]1(C)O` (some centres undefined), the Potency entry in test [1] and in test [2] was “inactive” in each case.
Take `Cc1c[nH]c2ncnc(N3CCC(CN)(C(=O)Nc4cccc(OC(=O)N(C)C)c4)CC3)c12`: the Potency in test [1] is 9.34 µM (active) and 7.42 µM (active); in test [2], 10.5 µM (active) and 11.8 µM (active).
`CCC/C=C/C=C/C1CC(O)C2(O)C(=O)OCC12` (centres undefined): the Potency result in test [1] and in test [2] was “inactive” throughout.
For the compound `CC(C)(C)[C@H](NC(=O)c1ccc(N)c(Cl)c1)C(=O)N1CCC[C@H]1C(=O)N[C@H](C#N)CC(=O)O`, the Potency result in test [1] and in test [2] was “inactive” each time.
On to `CCC/C=C\C=C/CCc1cc(O)c([C@@H]2O[C@H](CO)[C@@H](O)[C@H](O)[C@H]2O)c(O)c1C(=O)OC`, for which the Potency result in test [1] and in test [2] was “inactive” in each case.
As for `C=C1C(=O)O[C@@H]2C[C@H](C)[C@@H]3CC(=O)[C@H](O)[C@@]3(C)C[C@H]12`, the Potency in test [1] was 20.5 µM (active); in test [2], 10.3 µM (active).
For `COc1ccc([C@H]2OC[C@H]3O[C@@H](O[C@H]4[C@@H]2NC[C@@H]4O)[C@H](O)[C@H]3O)cc1`, in that order: 0.8 µM (active) and 1.27 µM (active).
For `COC(=O)C1=COC(O[C@@H]2O[C@H](CO[C@@H]3O[C@H](COC(=O)/C=C\c4ccc(O)cc4)[C@@H](O)[C@H](O)[C@H]3O)[C@@H](O)[C@H](O)[C@H]2O)C2C(CO)=CCC12` (some centres undefined), in that order: “inactive” and “inactive”.
For `CCC(C)CC(=O)OC1C(=O)C(CO)=CC(O)C1C(C)C` (centres undefined), in that order: 2.58 µM (active) and 2.9 µM (active).
With `O=C(Nc1cnc(Cl)nc1)c1ccc(F)c(F)c1`, the Potency entry in test [1] and in test [2] was “inactive” in each case.
With `CC(=O)O[C@@H]1[C@@H](OC(C)=O)[C@H](C)O[C@@H](O[C@H]2[C@@H]3C=CO[C@@H](O[C@@H]4O[C@H](CO)[C@@H](O)[C@H](O)[C@H]4O)[C@@H]3[C@@]3(CO)O[C@@H]23)[C@@H]1OC(=O)/C=C/c1ccccc1`, the Potency in test [1] is 6.82 µM (active); in test [2] it was 4.83 µM (active).
For `CC(=O)O[C@H]1CC(C)(C)CC2[C@]13CO[C@@]21CCC2[C@@]4(C)CC[C@H](O[C@@H]5OC[C@H](O[C@@H]6O[C@H](CO)[C@@H](O)[C@H](O)[C@H]6O[C@@H]6OC[C@@H](O)[C@H](O)[C@H]6O)[C@H](O)[C@H]5O[C@@H]5O[C@H](CO)[C@@H](O)[C@H](O)[C@H]5O)[C@@](C)(CO)C4CC[C@@]2(C)[C@]1(C)C[C@H]3O` (some centres undefined), in that order: 2.45 µM (active) and 3.88 µM (active).
